Measurements: PubChem BioAssay (Tox21)
Inconclusive results are not listed. Entries that show only a call come without a potency. The source holds several records for some structures; these can differ, active in one and inactive in another. Calls of active or inactive are those of the source. Unless noted, calls come from the whole dose curve.

Molecular target: Nuclear receptor ROR-gamma (Homo sapiens) (UniProt P51449)
Test: qHTS assay to identify small molecule antagonists of the retinoid-related orphan receptor gamma (ROR-gamma) signaling pathway (AID 1159521; active = well fitted inhibition curve with a large enough effect in the repeat runs; note: nearly all actives have a fitted effect of over 50% in size; note: potency is the fitted concentration of half-maximal effect;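 for activity change, negative = inhibition: CHO cells with doxycycline inducible ROR-gamma driving an RORE luciferase reporter; top concentration of the series differs between compounds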)
Conditions: Tet-on RORgamma CHO cells, RORE-luciferase, 16 h; series mostly up to 92.4 µM; activity change, negative = inhibition: at the top concentration
How it was run: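 RORγ antagonism is scored from reduced reporter luminescence in Tet-on CHO cells. Induction used 1 uM final doxycycline hyclate for 16 h at 37 C, following a 2 h compound exposure.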
With `Cc1cccc(Nc2ccccc2C(=O)O)c1C` the “activity change, negative = inhibition” value was 12.3% [at 42.5 µM] (inactive).
For `Nc1cc(Cl)c(N)c(Cl)c1`, the “activity change, negative = inhibition” value was 43.9% (inactive).
With `IC(I)I` the “activity change, negative = inhibition” value was -23.4% (inactive).
In the case of `CC(=O)Oc1c(C)c(C)c2c(c1C)CC[C@@](C)(CCC[C@H](C)CCC[C@H](C)CCCC(C)C)O2`, the Potency is reported as “inactive”.
For `O=C1OC2(c3ccccc31)c1cc(I)c(O)c(I)c1Oc1c2cc(I)c(O)c1I`, the Potency was 48.7 µM (active) and inactive.
With `O=C(CCCN1CCC(O)(c2ccc(Cl)cc2)CC1)c1ccc(F)cc1` the “activity change, negative = inhibition” value was -14.5% [at 42.5 µM] (inactive).
For `CCO[Si](CCCNC(N)=O)(OCC)OCC`, the Potency was “inactive”.
With `OC[C@H]1O[C@@H]2O[C@H]3[C@H](O)[C@@H](O)[C@@H](O[C@H]4[C@H](O)[C@@H](O)[C@@H](O[C@H]5[C@H](O)[C@@H](O)[C@@H](O[C@H]6[C@H](O)[C@@H](O)[C@@H](O[C@H]7[C@H](O)[C@@H](O)[C@@H](O[C@H]1[C@H](O)[C@H]2O)O[C@@H]7CO)O[C@@H]6CO)O[C@@H]5CO)O[C@@H]4CO)O[C@@H]3CO` the Potency was “inactive”.
For `C=CN1CCCC1=O`, the “activity change, negative = inhibition” value was -3.99% (inactive).
For `CN(Cc1cnc2nc(N)nc(N)c2n1)c1ccc(C(=O)N[C@@H](CCC(=O)O)C(=O)O)cc1`, the Potency was “inactive”.
In the case of `O=C(O)CCCCCCCCCCCC(=O)O`, the Potency is reported as 53.6 µM (active) and inactive.
For `Cc1ccc(N)c([N+](=O)[O-])c1`, the “activity change, negative = inhibition” value was 15.9% (inactive).
In the case of `C[C@]12C=CC(=O)C=C1CC[C@H]1[C@@H]3C[C@@H](O)[C@](O)(C(=O)CO)[C@@]3(C)C[C@H](O)[C@@]12F`, the Potency is reported as “inactive”.
With `c1ccc2c(c1)ccc1cc3c(ccc4ccccc43)cc12` the Potency was “inactive”.
With `Nc1cc([N+](=O)[O-])ccc1C(=O)O` the Potency was “inactive”.
In the case of `CC1=CC(C)(C)Nc2ccccc21`, the “activity change, negative = inhibition” value is reported as -12% (inactive).
In the case of `C1COCCN1`, the Potency is reported as “inactive”.
For `O=C(O)c1ccc(O)cc1`, the Potency was “inactive”.
In the case of `COC(=O)C(C)Oc1ccc(Oc2ncc(C(F)(F)F)cc2Cl)cc1` (stereo not given), the Potency is reported as “inactive”.
With `OC[C@@H](O)[C@@H](O[C@@H]1O[C@H](CO)[C@H](O)[C@H](O)[C@H]1O)[C@H](O)[C@@H](O)CO` the Potency was “inactive”.
With `[O-]/[N+](=N\O)c1ccccc1` the Potency was “inactive”.
In the case of `Cc1ccc(C(C)(C)C)c(O)c1`, the Potency is reported as “inactive”.
In the case of `COCCOCCOCCO`, the Potency is reported as “inactive”.
With `CC/C=C\C/C=C\C/C=C\CCCCCCCC(=O)O` the “activity change, negative = inhibition” value was -11.4% (inactive).
With `C[C@]12CC[C@@H]3c4ccc(O)cc4CC[C@H]3[C@@H]1CC[C@@H]2O` the Potency was 27.3 µM (active).
With `CN(C)/N=N/c1nc[nH]c1C(N)=O` the Potency was “inactive”.
In the case of `Cc1ccc(C(C)(C)C)cc1`, the Potency is reported as “inactive”.
For `C[N+](C)(C)CCO`, the “activity change, negative = inhibition” value was -1.13% (inactive).

Test system: not listed separately
Test: qHTS assay to identify small molecule agonists of the AP-1 signaling pathway - cell viability counter screen (AID 1159525); note: nearly all actives have a fitted effect of over 55% in size
Conditions: ME-180 AP-1-bla cells viability, ATP luminescence, 5 h; series mostly up to 76.8 µM; viability change, negative = cytotoxic: at the top concentration
How it was run: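 ME-180 AP-1-bla, 2500 cells/well, Opti-MEM + 0.5% dialyzed FBS; overnight 37 °C; cpd 15-pt titration, 5 h 37 °C; CellTiter-Glo 30 min RT; luminescence read; normalised to TOAB and DMSO controls.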
For `Cc1cccc(Nc2ccccc2C(=O)O)c1C`, the “viability change, negative = cytotoxic” value was 4.59% [at 35.3 µM] (inactive).
In the case of `[Na+]`, the Potency is reported as “inactive”.
For `Nc1cc(Cl)c(N)c(Cl)c1`, the Potency was “inactive”.
With `IC(I)I` the Potency was “inactive”.
With `c1ccc2c(c1)[nH]c1ccccc12` the Potency was “inactive”.
With `CC(=O)Oc1c(C)c(C)c2c(c1C)CC[C@@](C)(CCC[C@H](C)CCC[C@H](C)CCCC(C)C)O2` the Potency was “inactive”.
In the case of `O=C1OC2(c3ccccc31)c1cc(I)c(O)c(I)c1Oc1c2cc(I)c(O)c1I`, the Potency is reported as “inactive”.
In the case of `O=C(CCCN1CCC(O)(c2ccc(Cl)cc2)CC1)c1ccc(F)cc1`, the Potency is reported as “inactive”.
In the case of `CCO[Si](CCCNC(N)=O)(OCC)OCC`, the Potency is reported as “inactive”.
In the case of `OC[C@H]1O[C@@H]2O[C@H]3[C@H](O)[C@@H](O)[C@@H](O[C@H]4[C@H](O)[C@@H](O)[C@@H](O[C@H]5[C@H](O)[C@@H](O)[C@@H](O[C@H]6[C@H](O)[C@@H](O)[C@@H](O[C@H]7[C@H](O)[C@@H](O)[C@@H](O[C@H]1[C@H](O)[C@H]2O)O[C@@H]7CO)O[C@@H]6CO)O[C@@H]5CO)O[C@@H]4CO)O[C@@H]3CO`, the Potency is reported as “inactive”.
For `C=CN1CCCC1=O`, the Potency was “inactive”.
With `C=C[C@H]1CN2CC[C@H]1C[C@H]2[C@H](O)c1ccnc2ccc(OC)cc12` the Potency was “inactive”.
With `CN(Cc1cnc2nc(N)nc(N)c2n1)c1ccc(C(=O)N[C@@H](CCC(=O)O)C(=O)O)cc1` the Potency was “inactive”.
For `O=C(O)CCCCCCCCCCCC(=O)O`, the Potency was “inactive”.
With `Cc1ccc(N)c([N+](=O)[O-])c1` the Potency was “inactive”.
For `C[C@]12C=CC(=O)C=C1CC[C@H]1[C@@H]3C[C@@H](O)[C@](O)(C(=O)CO)[C@@]3(C)C[C@H](O)[C@@]12F`, the Potency was “inactive”.
With `c1ccc2c(c1)ccc1cc3c(ccc4ccccc43)cc12` the Potency was “inactive”.
With `C=C[C@H]1CN2CC[C@H]1C[C@@H]2[C@@H](O)c1ccnc2ccc(OC)cc12` the Potency was “inactive”.
In the case of `Nc1cc([N+](=O)[O-])ccc1C(=O)O`, the Potency is reported as “inactive”.
With `FC(F)(F)C(Cl)Br` (stereo not given) the “viability change, negative = cytotoxic” value was 4.67% (inactive).
In the case of `CCCN1C=CN(C)C1`, the Potency is reported as “inactive”.
In the case of `CC1=CC(C)(C)Nc2ccccc21`, the “viability change, negative = cytotoxic” value is reported as 1.86% (inactive).
For `C1COCCN1`, the Potency was “inactive”.
For `O=C(O)c1ccc(O)cc1`, the Potency was “inactive”.
In the case of `COC(=O)C(C)Oc1ccc(Oc2ncc(C(F)(F)F)cc2Cl)cc1` (stereo not given), the Potency is reported as “inactive”.
In the case of `CCCCCCCCCCC(CO)CCCCCCCC` (stereo not given), the Potency is reported as “inactive”.
With `OC[C@@H](O)[C@@H](O[C@@H]1O[C@H](CO)[C@H](O)[C@H](O)[C@H]1O)[C@H](O)[C@@H](O)CO` the Potency was “inactive”.
For `[O-]/[N+](=N\O)c1ccccc1`, the Potency was “inactive”.
For `CC(C)(C)c1cccc(C(C)(C)C)c1O`, the Potency was “inactive”.
For `COCCOCCOCCO`, the Potency was “inactive”.
For `CC/C=C\C/C=C\C/C=C\CCCCCCCC(=O)O`, the Potency was “inactive”.
For `C[C@]12CC[C@@H]3c4ccc(O)cc4CC[C@H]3[C@@H]1CC[C@@H]2O`, the Potency was “inactive”.
In the case of `CN(C)C`, the Potency is reported as “inactive”.
In the case of `CN(C)/N=N/c1nc[nH]c1C(N)=O`, the Potency is reported as “inactive”.
With `Cc1ccc(C(C)(C)C)cc1` the Potency was “inactive”.
With `CC/C(=C(/CC)c1ccc(O)cc1)c1ccc(O)cc1` the “viability change, negative = cytotoxic” value was 9.55% [at 35.3 µM] (inactive).
With `C[N+](C)(C)CCO` the Potency was “inactive”.
